High-throughput results deposited in PubChem BioAssay by several laboratories.
FGF22 binding = shifts melting point of recombinant human FGF22; recombinant FGF22 thermal shift, SYPRO orange fluorescence; percent of sucrose octasulfate shift, DMSO zero; activity (Tm shift, normalised), % at 9.99 µM; actives 1.5% (n = 340,000); AID 651658;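 active means mean Tm shift, scaled 0 neutral to 100 positive control, at about 1.3% or above, every replicate too, limit read from the data; inconclusive means no clear call, values can overlap the other calls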
Target sequence (Q9HCT0 whole entry, looked up): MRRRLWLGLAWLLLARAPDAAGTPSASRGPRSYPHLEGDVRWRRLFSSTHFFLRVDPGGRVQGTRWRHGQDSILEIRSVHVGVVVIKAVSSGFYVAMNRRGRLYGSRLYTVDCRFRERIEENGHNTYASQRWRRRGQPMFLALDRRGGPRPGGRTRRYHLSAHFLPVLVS
MITF act = increases MITF-driven TRPM1 promoter luciferase signal | AID 588334 | activation, % at 12.5 µM | actives 0.75% (n = 300,000) | SK-MEL-5 TRPM1-promoter luciferase, 24 h; % of positive control, neutral wells = 0;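 active means mean activation of at least 80% with every replicate also reaching 80%; inconclusive means mean reaches 80% but some replicate falls short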
Wnt act = activators of Wnt/beta-catenin signaling; Wnt/beta-catenin reporter cell assay, activator, plate reader; activation, % at 9.35 µM; actives 1.2% (n = 300,000); AID 743398; in the data active means activation above about 30%, passing the limit was not always enough; inconclusive means no clear call, values can overlap the other calls
AF4-AF9 inh = inhibitors of human MLL-AF4/AF9 interaction; AlphaScreen, biotin-AF4 peptide binding to FLAG-AF9; P42568; actives 0.47% (n = 350,000); inhibition, % at 10 µM;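 active means every replicate reaching a set inhibition limit, whatever the replicate mean, cut at about 25% in these data; inconclusive means mean inhibition reaches that limit but some replicates miss it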
SMARCA2 act = activators of SMARCA2 function. activation, % at 9.1 µM. MG213 cells, MMTV-luciferase reporter, dexamethasone, overnight. actives 1% (n = 370,000); in the data active means activation above about 7.8%
esBAF inh = inhibitors of esBAF chromatin remodeling in mouse ES cells. Bmi1-luciferase knock-in reporter, 24 h; 100% = twice the neutral-well signal. actives 2% (n = 350,000). reporter increase, % at 12.5 µM; in the data active means activation above about 40%; inconclusive means no clear call, values can overlap the other calls;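 further: a rise in the Bmi1 reporter signal indicates esBAF inhibition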
Ring1 derepress = esBAF inhibition confirmed by Ring1 de-repression | mouse ESC E14, Ring1 mRNA RT-qPCR fold change | shares compounds with esBAF inh | 550 tested, under 10 active | fold change at 33 µM;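 active means Ring1 gene expression raised more than 2-fold over untreated cells in both replicates at either tested dose; inconclusive means only one replicate above 2-fold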;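 further: Ring1 transcript normalised to actin housekeeping signal by TaqMan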
esBAF Fgf4 qPCR = confirmation of esBAF inhibitors: Fgf4 repression in mouse ESCs. shares compounds with esBAF inh. mouse ESC E14, Fgf4 mRNA qPCR fold change; stronger effect = lower value. Fgf4 expression fold change at 33 µM. actives 4% (n = 550);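 active means Fgf4 expression under 0.8 fold of control in both repeat measurements at one or both tested doses; inconclusive means under 0.8 fold in just a single repeat measurement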;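 further: Fgf4 transcript normalised to actin in duplex TaqMan qPCR; cells exposed to compound for 24 h before lysis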
esBAF Bmi1 qPCR = confirmation of esBAF inhibitors: Bmi1 de-repression in mouse ESCs. shares compounds with esBAF inh. mouse ESE14 ES cells, Bmi1 mRNA qPCR fold; stronger effect = higher value. fold change at 33 µM. 550 tested, under 10 active;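 active means Bmi1 expression fold change above 6 at either tested concentration, seen in replicate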
A549 tox SP = kills or reduces viability of A549 cells | shares compounds with esBAF inh | A549 cytotoxicity, plate reader | cell viability change % (negative = cytotoxic), % at 25 µM, hits read low | 550 tested, under 10 active | AID 743188; call rule not given here
HepG2 cytotox SP = HepG2 cell cytotoxicity at single point | activity change, negative = inhibition, % at 25 µM | plate reader; stronger effect = lower value | shares compounds with esBAF inh | actives 4% (n = 550); in the data active means activity change below about -50%
HEK293 tox SP = cytotoxicity in HEK293 cells; shares compounds with esBAF inh; plate reader; activity change, negative = inhibition, % at 25 µM, hits read low; actives 3% (n = 550); AID 743190; in the data active means activity change below about -38%, passing the limit was not always enough
A number is an active result; – = inactive; ? = inconclusive; · = not tested or not shown. Most compounds without a hit are left out; they make up all but 4.3% or so of the library.

SMILES	FGF22 binding	MITF act	Wnt act	AF4-AF9 inh	SMARCA2 act	esBAF inh	Ring1 derepress	esBAF Fgf4 qPCR	esBAF Bmi1 qPCR	A549 tox SP	HepG2 cytotox SP	HEK293 tox SP
NC(=O)c1ccccc1-c1nc(-c2ccccc2)no1	·	·	·	·	–	74	–	–	–	–	–	–
O=[N+]([O-])c1ccc(N=NNc2ccccc2)cc1	·	–	·	·	·	·	·	·	·	·	·	·
CCCN1C[C@H](C)[C@H](OC)CN(C)C(=O)c2cc(NS(=O)(=O)CC)ccc2OC[C@@H]1C	–	·	·	–	·	–	·	·	·	·	·	·
Cc1cc(-c2nnco2)c(C)n1-c1ccccc1	·	–	–	·	–	54	–	–	–	–	–	–
CC(C)(C)Nc1nc(Cl)nc(Nc2ccccc2)n1	–	·	–	–	–	58.8	–	?	–	–	–	–
COc1ccc(-c2cn3c(C)c(C(=O)NC(C)(C)C)sc3n2)cc1	–	·	–	–	–	72	–	–	–	–	–	–
O=[N+]([O-])c1ccc(-c2nn(-c3ccccc3)cc2/C=N/n2c(-c3ccncc3)n[nH]c2=S)cc1	–	·	–	–	–	·	·	·	·	·	·	·
Cc1ccc(C(=O)CN2C(=O)NC3(CCCCCC3)C2=O)c(C)c1	·	114.6	–	–	–	79.8	–	–	–	–	–	–
C[C@@H]1CN([C@H](C)CO)S(=O)(=O)c2ccc(C#CC3CC3)cc2O[C@H]1CN(C)Cc1ccc(F)cc1	–	·	·	–	·	–	·	·	·	·	·	·
Cc1ccc(SCCC(=O)Nc2c(C)n(C)n(-c3ccccc3)c2=O)cc1	·	–	–	·	–	·	·	·	·	·	·	·
Brc1ccccc1-c1nnc(-c2cccnc2)o1	·	·	–	·	–	66	–	–	–	–	–	–
O=C(CN1CCOCC1)N1CC(=O)N2[C@H](CO)[C@@H](c3ccc(/C=C/c4ccccc4)cc3)[C@H]2C1	–	·	·	–	·	·	·	·	·	·	·	·
Cc1cc(C(=O)Cn2cnc3ccccc3c2=O)c(C)n1C1CC1	–	–	–	–	–	65	–	–	–	–	–	–
COc1cccc(OCc2cc(C(=O)N(C)C3CCCCC3)no2)c1	–	·	–	–	–	79.9	–	–	–	–	–	–
CC(=O)Oc1ccc(-c2csc(Nc3ccc(Cl)cn3)n2)cc1	–	·	–	–	–	58.8	–	–	–	–	–	–
CCCC(=O)Nc1ccc(C(=O)NN=C(C2CC2)C2CC2)cc1	–	–	–	–	–	–	·	·	·	·	·	·
COc1ccc(CNC(=O)Nc2cccc(C)c2)cc1	·	–	35.1	·	–	66.7	–	–	–	–	–	–
Cc1ccc(S(=O)(=O)N(C)C[C@@H]2Oc3cc(C#CC4CCCC4)ccc3S(=O)(=O)N([C@@H](C)CO)C[C@@H]2C)cc1	–	·	·	–	·	–	·	·	·	·	·	·
Cc1cc2oc(=O)cc(CN(C)Cc3ccccc3F)c2cc1Cl	–	–	–	–	–	64	–	0.65	–	–	–	–
Cc1ccc(-c2ccc(C3[C@H]4CNC[C@@H]3N4S(=O)(=O)c3ccc(C)cc3)cc2)cc1 (stereo partly specified)	–	·	·	–	·	·	·	·	·	·	·	·
C1=NN(c2ccccc2)C=NN1c1ccccc1	–	–	–	–	–	69.2	–	–	–	–	–	-59.9
C[C@@H]1CCCCO[C@@H](CN(C)C(=O)CCCN(C)C)[C@@H](C)CN([C@@H](C)CO)C(=O)c2cc(NS(=O)(=O)c3ccccc3)ccc2O1	–	·	·	–	·	–	·	·	·	·	·	·
O=C(C1CCC1)N1CC(=O)N2[C@H](CO)[C@H](c3ccc(-c4ccccc4F)cc3)[C@H]2C1	·	·	·	–	·	·	·	·	·	·	·	·
C(=N\N1CCN(c2ccccc2)CC1)/c1ccccc1	–	91	–	–	–	63	–	–	–	–	–	–
C=CCc1cc(Cl)ccc1OCCOCCNCCOC	–	–	–	–	–	–	·	·	·	·	·	·
